In all, about 5,500 compounds went through this assay and about 2,000 (36%) were called active. Another 18% or so got no clear call; they are omitted. No stated cut-off is given here; in the data, active means normalized growth mostly below about 0.91 (no sharp cut-off); inconclusive means no clear call, values can overlap the other calls; inactive means mostly above about 0.92. This is one part of the list.
Assay: chemical genetic growth profiling, strain panel (AID 1159580);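 further: tested at 20 µM; growth read once vehicle control cultures reached saturation at 30 °C; 1 = growth at the plate median or of vehicle wells; lower values mean less growth of the strain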
Conditions: S. cerevisiae deletion strains, growth OD
[1] = locus YAL013W, strain DEP1, active compounds read low
[2] = locus YBR229C, strain ROT2, active compounds read low
[3] = locus YDL101C, strain DUN1, active compounds read low
[4] = locus YDL134C, strain PPH21, active compounds read low
[5] = locus YDR150W, strain NUM1, active compounds read low
[6] = locus YEL061C, strain CIN8, active compounds read low
[7] = locus YGR078C, strain PAC10, active compounds read low
[8] = locus YGR229C, strain SMI1, active compounds read low
[9] = locus YHR030C, strain SLT2, active compounds read low
[10] = locus YHR087W, strain rtc3, active compounds read low
[11] = locus YJR043C, strain POL32, active compounds read low
[12] = locus YJR075W, strain HOC1, active compounds read low
[13] = locus YKL190W, strain CNB1, active compounds read low
[14] = locus YLR039C, strain RIC1, active compounds read low
[15] = locus YLR058C, strain SHM2 (second series), active compounds read low
[16] = locus YLR085C, strain ARP6, active compounds read low
[17] = locus YLR262C, strain YPT6, active compounds read low
[18] = locus YML094W, strain GIM5, active compounds read low
[19] = locus YMR219W, strain ESC1, active compounds read low
[20] = locus YMR263W, strain SAP30, active compounds read low
[21] = locus YMR307W, strain GAS1, active compounds read low
[22] = locus YNL153C, strain GIM3, active compounds read low
[23] = locus YNL298W, strain CLA4 (second series), active compounds read low
[24] = locus YNL322C, strain KRE1, active compounds read low
[25] = locus YNR030W, strain Alg12, active compounds read low
[26] = locus YPL055C, strain LGE1, active compounds read low
[27] = locus YPL241C, strain CIN2, active compounds read low
[28] = locus YPR135W, strain CTF4, active compounds read low
[29] = locus YAR019C, strain CDC15, active compounds read low
[30] = locus YBL105C, strain PKC1, active compounds read low
[31] = locus YBR135W, strain CKS1, active compounds read low
[32] = locus YBR136W, strain MEC1, active compounds read low
[33] = locus YBR160W, strain CDC28, active compounds read low
[34] = locus YDL017W, strain CDC7, active compounds read low
[35] = locus YDL028C, strain MPS1, active compounds read low
[36] = locus YDL108W, strain KIN28, active compounds read low
[37] = locus YDL132W, strain cdc53, active compounds read low
[38] = locus YDL214C, strain PRR2, active compounds read low
[39] = locus YDR052C, strain DBF4, active compounds read low
[40] = locus YDR054C, strain cdc34, active compounds read low
[41] = locus YDR226W, strain ADK1, active compounds read low
[42] = locus YDR477W, strain SNF1, active compounds read low
[43] = locus YER123W, strain YCK3, active compounds read low
[44] = locus YER133W, strain GLC7, active compounds read low
[45] = locus YFL009W, strain cdc4, active compounds read low
[46] = locus YFL029C, strain CAK1, active compounds read low
[47] = locus YFR003C, strain YPI1, active compounds read low
[48] = locus YFR019W, strain FAB1, active compounds read low
[49] = locus YFR028C, strain CDC14, active compounds read low
[50] = locus YGR040W, strain KSS1, active compounds read low
[51] = locus YGR052W, strain FMP48, active compounds read low
[52] = locus YGR092W, strain DBF2, active compounds read low
[53] = locus YHR079C, strain IRE1, active compounds read low
[54] = locus YHR082C, strain KSP1, active compounds read low
[55] = locus YHR205W, strain SCH9, active compounds read low
[56] = locus YIL147C, strain SLN1, active compounds read low
[57] = locus YJL095W, strain BCK1, active compounds read low
[58] = locus YJL128C, strain PBS2, active compounds read low
[59] = locus YJL157C, strain FAR1, active compounds read low
[60] = locus YJR016C, strain ILV3, active compounds read low
[61] = locus YJR066W, strain TOR1 (second series), active compounds read low
[62] = locus YJR066W, strain TOR1, active compounds read low
[63] = locus YKL048C, strain ELM1, active compounds read low
[64] = locus YKL067W, strain YNK1, active compounds read low
[65] = locus YKL101W, strain HSL1, active compounds read low
[66] = locus YKL193C, strain SDS22, active compounds read low
[67] = locus YKL203C, strain TOR2, active compounds read low
[68] = locus YLR113W, strain HOG1, active compounds read low
[69] = locus YLR133W, strain CKI1, active compounds read low
[70] = locus YLR403W, strain SFP1, active compounds read low
[71] = locus YML070W, strain DAK1, active compounds read low
[72] = locus YMR001C, strain CDC5, active compounds read low
[73] = locus YMR205C, strain PFK2 (second series), active compounds read low
[74] = locus YMR277W, strain FCP1, active compounds read low
[75] = locus YNL006W, strain LST8, active compounds read low
[76] = locus YNL020C, strain ARK1, active compounds read low
[77] = locus YNL161W, strain CBK1, active compounds read low
[78] = locus YNL183C, strain NPR1, active compounds read low
[79] = locus YNL207W, strain RIO2, active compounds read low
[80] = locus YNL222W, strain SSU72, active compounds read low
[81] = locus YNL307C, strain MCK1 (second series), active compounds read low
[82] = locus YOL078W, strain AVO1, active compounds read low
[83] = locus YOL136C, strain PFK27, active compounds read low
[84] = locus YOR061W, strain CKA2, active compounds read low
[85] = locus YOR119C, strain RIO1, active compounds read low
[86] = locus YOR231W, strain MKK1, active compounds read low
[87] = locus YOR329C, strain SCD5, active compounds read low
[88] = locus YPL031C, strain PHO85, active compounds read low
[89] = locus YPL153C, strain RAD53, active compounds read low
[90] = locus YPL204W, strain HRR25, active compounds read low
[91] = locus YPL209C, strain IPL1, active compounds read low
[92] = locus YPL256C, strain CLN2, active compounds read low
[93] = locus YPR025C, strain CCL1, active compounds read low
[94] = locus YPR106W, strain ISR1, active compounds read low
[95] = locus YPR111W, strain DBF20, active compounds read low
[96] = strain NNK1, active compounds read low
[97] = strain TSCII, active compounds read low
[98] = locus YOL006C, strain TOP1, active compounds read low

Measured: normalized growth

Cc1nc(C(F)(F)F)nc(Sc2n[nH]c(-c3cc(Cl)cc(Cl)c3)n2)c1C
inactive: [1] 1.03 | [2] 1.01 | locus YCL061C, strain MRC1, active compounds read low 1 | [3] 0.996 | [4] 1.01 | [5] 0.996 | [6] 0.985 | [7] 1.01 | [8] 1.01 | [9] 1.02 | [10] 1.03 | [11] 1.01 | [12] 1.02 | [13] 1 | [14] 1.07 | [15] 0.998 | [17] 1.02 | [18] 0.994 | [19] 1.02 | [20] 0.993 | [21] 0.988 | [22] 0.995 | [23] 0.966 | [24] 0.995 | [25] 0.974 | [26] 1.03 | [27] 1.07 | [28] 1.17
active: [16] 1.25 [resistant]

O=[N+]([O-])c1cc(C(F)(F)F)ccc1Sc1n[nH]c(-c2cc(Cl)cc(Cl)c2)n1
active: [38] 0.537 | [42] 0.578 | [43] 0.329 | [44] 0.716 | [48] 0.207 | [50] 0.678 | [51] 0.541 | [52] 0.129 | [9] 0.147 | [53] 0.131 | [54] 0.231 | [55] 0.472 | [57] 0.228 | [59] 0.15 | [61] 0.203 | [62] 0.16 | [63] 0.298 | [64] 0.426 | [65] 0.201 | [67] 0.601 | [68] 0.223 | [69] 0.164 | [70] 0.602 | [71] 0.293 | [73] 0.399 | [76] 0.133 | [78] 0.497 | [81] 0.14 | [83] 0.194 | [84] 0.164 | [85] 0.673 | [86] 0.155 | [88] 0.32 | [89] 0.26 | [90] 0.255 | [92] 0.166
inactive: [29] 0.925 | [30] 0.954 | [31] 0.951 | [32] 0.936 | [33] 0.935 | [34] 0.95 | [35] 0.917 | [3] 0.987 | [36] 0.94 | [37] 0.937 | [39] 0.944 | [40] 0.896 | [41] 0.943 | [45] 0.909 | [46] 0.929 | [47] 0.954 | [49] 0.933 | [56] 0.929 | [58] 0.811 | [60] 0.939 | [66] 0.94 | [72] 0.925 | [74] 0.926 | [75] 0.931 | [77] 0.949 | [79] 0.948 | [80] 0.935 | [82] 0.943 | [87] 0.939 | [91] 0.948 | [93] 0.952 | [94] 0.944 | [95] 0.908 | [96] 0.917 | [97] 0.919

Nc1nc(Sc2ccc(C(F)(F)F)cc2[N+](=O)[O-])n[nH]1
inactive: [1] 0.988 | [2] 0.998 | [3] 1.02 | [5] 0.901 | [6] 1.02 | [7] 1.01 | [9] 1.03 | [10] 0.988 | [11] 1.01 | [12] 1.01 | [13] 1 | [14] 1.07 | [15] 1.01 | [16] 1.16 | [17] 1.03 | [18] 0.995 | [19] 1 | [20] 1.01 | [21] 1.24 | [22] 1.01 | [23] 1.01 | [24] 1 | [25] 0.999 | [98] 1.06 | [26] 0.872 | [27] 1.08 | [28] 0.892

O=C(Nc1ccccc1Sc1ccc(C(F)(F)F)cc1[N+](=O)[O-])C(Cl)Cl
inactive: [29] 0.997 | [30] 0.994 | [31] 0.987 | [32] 0.991 | [33] 0.994 | [34] 1.01 | [35] 0.992 | [3] 0.983 | [36] 0.991 | [37] 0.994 | [38] 0.952 | [39] 1 | [40] 0.998 | [41] 0.993 | [42] 0.985 | [43] 0.958 | [44] 0.959 | [45] 0.995 | [46] 0.996 | [47] 0.986 | [48] 0.955 | [49] 0.983 | [50] 0.964 | [51] 0.963 | [52] 0.909 | [9] 0.985 | [53] 0.973 | [54] 1.02 | [55] 0.864 | [56] 0.995 | [57] 0.894 | [58] 0.945 | [59] 0.961 | [60] 0.999 | [61] 0.933 | [62] 1.01 | [63] 0.949 | [64] 0.934 | [65] 0.946 | [66] 0.996 | [67] 1.01 | [68] 0.907 | [69] 0.947 | [70] 0.915 | [71] 0.938 | [72] 0.998 | [73] 0.953 | [74] 0.984 | [75] 0.986 | [76] 0.959 | [77] 0.993 | [78] 0.96 | [79] 0.989 | [80] 0.99 | [81] 0.903 | [82] 0.99 | [83] 0.907 | [84] 0.97 | [85] 1.05 | [86] 0.935 | [87] 0.997 | [88] 0.984 | [89] 0.991 | [90] 0.958 | [91] 0.992 | [92] 1.02 | [93] 0.997 | [94] 0.996 | [95] 0.967 | [96] 0.976 | [97] 0.992

O=[N+]([O-])c1cc(C(F)(F)F)ccc1Sc1ccc(Cl)cc1
inactive: [1] 1 | [2] 1.01 | [3] 1 | [4] 0.98 | [5] 0.957 | [6] 1.01 | [7] 1.01 | [9] 0.901 | [10] 1.01 | [11] 1 | [12] 1.02 | [13] 1.01 | [14] 0.928 | [15] 1 | [17] 0.967 | [18] 0.97 | [19] 1.01 | [20] 1.01 | [22] 1.02 | [23] 0.995 | [24] 0.996 | [25] 0.978 | [26] 1.04 | [27] 0.967 | [28] 0.97
active: [16] 0.757

Nc1nc(Sc2cc(-n3cccc3)c(Cl)cc2[N+](=O)[O-])n[nH]1
inactive: [1] 0.992 | [2] 1 | [3] 0.998 | [5] 0.997 | [6] 0.994 | [7] 0.995 | [8] 1 | [9] 0.972 | [10] 0.992 | [11] 0.996 | [12] 1.01 | [14] 0.973 | [15] 1 | [16] 0.972 | [17] 1 | [18] 0.983 | [19] 1 | [20] 1.01 | [21] 0.985 | [22] 0.995 | [23] 0.972 | [24] 1 | [25] 0.995 | [98] 1.02 | [26] 0.989 | [27] 0.936 | [28] 0.933

Cn1c(Sc2ccc(C(F)(F)F)cc2[N+](=O)[O-])nnc1C(F)(F)F
inactive: [1] 1 | [2] 1.01 | [3] 1.02 | [5] 0.988 | [6] 1 | [7] 1.01 | [9] 1.04 | [10] 1 | [11] 1 | [12] 0.973 | [13] 1.01 | [14] 1.02 | [15] 1.01 | [16] 1.05 | [17] 1.01 | [18] 1.05 | [19] 0.996 | [20] 0.994 | locus YNL128W, strain TEP1, active compounds read low 0.994 | [22] 1 | [23] 0.993 | [24] 1 | [25] 1.02 | [98] 0.899 | [26] 1.01 | [27] 1.11 | [28] 1.05
